Compounds with a hit are over-represented: about 9.8% of the library has one in this group of screens.
HTT ATP protect: cytoprotection in Huntington HTT-Q103 PC12 cell model; 230,000 tested, 0.14% active; Potency, µM (top dose mostly 56.4 µM), most hits filed as activators; PC12 HTT-Q103 induced, cytoprotection, ATP luminescence, 40 h; also: nearly all actives have a fitted effect of over 45% in size
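Huntington model: PC12 line, ecdysone-inducible HTTQ103 exon1–GFP, tebufenozide 100 nM. Test articles in a dose series. Endpoint luminescence from cellular ATP.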
ALDH1A1 inh: ALDH1A1 (human) enzyme inhibition; Purified ALDH1A1, NADH fluorescence, propionaldehyde substrate; 220,000 tested, 7.3% active; P00352; Potency, µM (doses to about 75.3 µM), actives largely listed as inhibitors; active = well fitted inhibition curve with a large enough effect, not every such curve was filed as active; inconclusive = small, poorly fitted or top-dose-only effect, or another doubt; inactive = no such curve, though single readings can be large or run the other way
HTT aggregate: inhibitors of mutant huntingtin aggregate formation in PC12 cells; PC12 HttQ103-GFP aggregates, Acumen cytometry, 40 h; Potency, µM (titrated, usually from 46.1 µM), most hits filed as inhibitors; 220,000 tested, 1.1% active; AID 1688; also: nearly all actives have a fitted effect of over 60% in size
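Multiplexed with ATP-based cell death, this channel scores GFP aggregates in PC12 cells expressing inducible HTTex1-Q103-GFP. Induction used 100 nM tebufenozide; compounds were tested in concentration series.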
KDM4E inh: JMJD2E (human) inhibition | JMJD2E catalytic domain, FDH-coupled NADH fluorescence (FDH is formaldehyde dehydrogenase) | Potency, µM (titrated, usually from 57.1 µM), actives largely listed as inhibitors | B2RXH2 | AID 2147 | 230,000 tested, 1.6% active; active = well fitted inhibition curve with a large enough effect, not every such curve was filed as active; inconclusive = small, poorly fitted or top-dose-only effect, or another doubt; inactive = no such curve, though single readings can be large or run the other way; also: nearly all actives have a fitted effect of over 50% in size
CBFb-RUNX1 inh: CBF-beta/RUNX1 interaction disruption | Q01196+Q13951 | AlphaScreen CBFb-His/RUNX1-biotin binding, biochemical | Potency, µM (titrated, usually from 59.8 µM), most hits filed as inhibitors | 230,000 tested, under 10 active
Target sequence (Q01196 whole entry, looked up): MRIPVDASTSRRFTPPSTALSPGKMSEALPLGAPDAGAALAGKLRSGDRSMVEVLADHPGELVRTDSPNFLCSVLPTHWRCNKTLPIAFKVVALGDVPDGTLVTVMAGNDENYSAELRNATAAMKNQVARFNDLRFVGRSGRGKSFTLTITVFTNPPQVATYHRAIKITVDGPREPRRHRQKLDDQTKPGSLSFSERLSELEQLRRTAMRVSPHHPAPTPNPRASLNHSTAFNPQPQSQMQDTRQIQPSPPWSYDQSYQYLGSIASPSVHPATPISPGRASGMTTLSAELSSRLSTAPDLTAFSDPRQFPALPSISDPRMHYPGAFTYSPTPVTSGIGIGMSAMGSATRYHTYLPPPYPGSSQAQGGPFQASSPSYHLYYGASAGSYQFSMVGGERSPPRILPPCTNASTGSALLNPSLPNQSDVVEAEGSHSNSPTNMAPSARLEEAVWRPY
Target sequence (Q13951 whole entry, looked up): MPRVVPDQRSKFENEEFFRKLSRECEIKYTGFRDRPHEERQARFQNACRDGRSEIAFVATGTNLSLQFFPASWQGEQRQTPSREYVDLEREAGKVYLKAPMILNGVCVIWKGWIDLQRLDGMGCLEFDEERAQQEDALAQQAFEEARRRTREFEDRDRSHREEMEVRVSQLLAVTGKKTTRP
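His-tagged CBF-beta and biotinylated RUNX1 (30 nM each) were premixed 20 min at room temperature, exposed to compound for 15 min, then given nickel-chelate and streptavidin AlphaScreen beads (50 ng each). After 90 min, AlphaScreen signal was read.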
HPGD inh: HPGD (human) dehydrogenase inhibition. P15428. purified HPGD, NADH fluorescence kinetic, PGE2 substrate. Potency, µM, most hits filed as inhibitors. 150,000 tested, 4.3% active; active = well fitted inhibition curve with a large enough effect, not every such curve was filed as active; inconclusive = small, poorly fitted or top-dose-only effect, or another doubt; inactive = no such curve, though single readings can be large or run the other way
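20 nM HPGD preincubated 15 min at room temperature with compound in 50 mM Tris-HCl pH 8, 0.01% Tween 20. Started with 1 mM NAD+ and 30 uM prostaglandin E2; NADH fluorescence (360/450 nm) read 5 times over 30-s intervals, last minus first.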
Large screens that a line does not name were inactive. Unless noted, calls follow the shape of the dose curve; as a rule, active = well fitted curve in the direction sought with a large enough effect; inconclusive = small, poorly fitted or top-dose-only effect, or another doubt; inactive = no such curve, though single readings can be large; an effect the other way counts as inactive or inconclusive.

CCNc1ncc2nc(-c3ccccc3)c(=O)n(CCc3ccccc3)c2n1	ALDH1A1 inh inconclusive, HPGD inh inconclusive (no result: HTT aggregate, KDM4E inh, CBFb-RUNX1 inh)
COc1ccc(OC)c(-n2nnnc2SCC(=O)Nc2ccc(C(=O)N3CCCCC3)cc2)c1	ALDH1A1 inh 1.41µM, HPGD inh 0.355µM
O=C(Oc1ccccc1)N1CCC2(CC1)CN(c1ccccc1)C2	none (no result: HTT aggregate, KDM4E inh, CBFb-RUNX1 inh)
O=C(CCn1c(=S)[nH]c2ccccc2c1=O)NCC1CCCO1 (centres undefined)	ALDH1A1 inh inconclusive, HPGD inh 28µM
Cc1ccc(/C=C/C(=O)c2ccccc(=O)c2O)cc1C	ALDH1A1 inh inconclusive, KDM4E inh 28µM, CBFb-RUNX1 inh inconclusive (no result: HTT ATP protect)
COc1cccc(CNC(=O)CCS(=O)(=O)c2cccs2)c1	none
O=C(N/N=C\c1coc2ccccc2c1=O)c1ccco1	ALDH1A1 inh 1.6µM (no result: HPGD inh)
Cc1ccc(OC(=O)c2sc(Cl)nc2C)cc1C	ALDH1A1 inh 20µM
O=C(NCc1ccccc1)c1ccc(Oc2ccc(C(=O)NCc3ccccc3)cc2)cc1	HTT ATP protect inconclusive, HPGD inh 13µM
CCCC1C(=O)N(Cc2ccccc2)C(=O)CC1C (centres undefined)	none (no result: ALDH1A1 inh, HPGD inh)
CC1(C)CC(=O)C(C=Nc2cccnc2)=C(O)C1	ALDH1A1 inh 7.9µM, HTT aggregate inconclusive
Clc1ncc(CSc2ccccc2)s1	none (no result: HPGD inh)
O=C(NCCN1CCN(c2ccccc2)CC1)c1ccc(NC(=O)C2CCCO2)cc1 (centres undefined)	ALDH1A1 inh 28.2µM, HTT aggregate inconclusive
O=C(NNc1cccc(Cl)n1)c1ccccc1CC[N+](=O)[O-]	KDM4E inh inconclusive (no result: HPGD inh)
c1cc(-c2nnc3sc(C4CCCCC4)nn23)ccn1	HTT aggregate 13µM
O=C1N/C(=C\c2nc3ccccc3s2)c2ccccc21	none (no result: HPGD inh)
COc1cccc(N/N=C(\C#N)S(=O)(=O)C(C)(C)C)c1	none (no result: HPGD inh)
Cn1c(C(=O)N2CCN(C(=O)c3ccco3)CC2)cc2c(=O)n(C)c3ccccc3c21	ALDH1A1 inh 20µM
Cc1ccc(NC(=O)c2cc(=O)c3ccccc3o2)cc1S(=O)(=O)N1CCOCC1	none (no result: ALDH1A1 inh, HPGD inh)
O=c1c(CCc2ccccc2)nc2cncnc2n1Cc1ccccc1Cl	ALDH1A1 inh inconclusive (no result: HTT aggregate, KDM4E inh, CBFb-RUNX1 inh, HPGD inh)
CC(=O)c1ccc(NC(=O)CCNS(=O)(=O)c2cccc3nonc23)cc1	ALDH1A1 inh inconclusive
O=C(CN1C(=O)C2CC=CCC2C1=O)N1CCN(c2ccc([N+](=O)[O-])cc2)CC1 (centres undefined)	ALDH1A1 inh 25.1µM (no result: HPGD inh)
CCOC(=O)c1csc(NC(=O)CSc2nnnn2-c2cccc(OC)c2)n1	none
O=c1[nH]c2ccccc2c(O)c1-c1ccccc1	none (no result: ALDH1A1 inh, HPGD inh)
CC(C)(C)NC(=O)NC(=O)CN1CCN(c2cccc(Cl)c2)CC1	none (no result: ALDH1A1 inh, HPGD inh)
CCOCCCNC(=O)C(c1ccc(C)cc1)N(Cc1cccs1)C(=O)c1ccccc1O (centres undefined)	ALDH1A1 inh 15.8µM (no result: HPGD inh)
C=CCOC(=O)C1=C(C)N=C2SCCC(=O)N2C1/C=C/c1ccccc1 (centres undefined)	ALDH1A1 inh inconclusive (no result: HPGD inh)
CC1(OC(=O)C2CCCC2)C(=O)C=C2C=C(c3ccsc3)N(Cc3ccco3)C=C2C1=O (centres undefined)	ALDH1A1 inh 3.5µM, KDM4E inh inconclusive, CBFb-RUNX1 inh inconclusive
O=C(COC(=O)c1cccc(S(=O)(=O)NCc2ccccc2)c1)NCC1CCCO1 (centres undefined)	none (no result: HPGD inh)
Cc1c(C(=O)NCCCN2CCOCC2)sc2ncnc(N3CCN(c4ccccc4)CC3)c12	none
CCOc1cc(C(=O)NC(=S)Nn2cnnc2)cc(OCC)c1OCC	ALDH1A1 inh 11µM (no result: HPGD inh)
COc1ccc(C(C)=O)cc1CSc1nc2cc(C(=O)O)ccc2c(=O)n1Cc1ccccc1	ALDH1A1 inh 20µM, HTT aggregate inconclusive, HPGD inh inconclusive
CCC(=O)c1ccc(OCC(=O)O)cc1	none
Cc1ccc(S(=O)(=O)N2CCOCC2)cc1NC(=O)COC(=O)CNC(=O)c1ccc(Oc2ccccc2)cc1	none
Cn1c(-c2ccc(N)cc2)nc2ccccc21	ALDH1A1 inh inconclusive, KDM4E inh inconclusive (no result: HPGD inh)
O=C1c2cccc3cc(Br)cc(c23)C(=O)N1Nc1ccc(Br)cc1	none
CCCC12CN3CCN(CC(C3)/C1=N\NC(=O)c1ccc(C(C)(C)C)cc1)C2	ALDH1A1 inh 31.6µM
Cc1cccc(NC(=O)c2onc3c2CCCC3)n1	ALDH1A1 inh 22µM (no result: HTT ATP protect)
Cc1cc(/C=C2/NC(=O)N(Cc3ccccc3F)C2=O)c(C)n1C(C)C	ALDH1A1 inh 2µM, KDM4E inh 18µM
Cc1ccc(C(=O)c2coc3ccc(O)c(Cl)c23)cc1	HTT aggregate inconclusive
O=C(CCS(=O)(=O)c1cccc2nsnc12)NCc1ccccc1	ALDH1A1 inh inconclusive
CCOC(=O)c1c(C)nc(C)c(C(=O)OCC)c1-c1ccc(O)c(OC)c1	ALDH1A1 inh 16µM (no result: HPGD inh)
Cc1ccc(NC(=S)NCCC2=CCCCC2)cc1	HTT aggregate 13µM (no result: HPGD inh)
CC(=O)NC(=S)Nc1ccc2oc(=O)ccc2c1	ALDH1A1 inh 8.9µM (no result: HPGD inh)
S=c1[nH]nc(-c2ccccc2)n1/N=C/c1cccs1	ALDH1A1 inh 25µM, KDM4E inh inconclusive, HPGD inh 18µM
O=c1cc(O)nc(-c2ccc(Cl)cc2)s1	ALDH1A1 inh 16µM (no result: HPGD inh)
CC(=O)N(C(C)=O)c1nc(-c2ccccc2)cn1/N=C/c1cccc([N+](=O)[O-])c1	none (no result: ALDH1A1 inh, HPGD inh)
O=C(O)CCN=C1CCCc2ccccc2N1	ALDH1A1 inh 32µM
CCOC(=O)c1ccccc1NC(=O)Cn1cnc2c(oc3ccccc32)c1=O	ALDH1A1 inh inconclusive, HPGD inh inconclusive
CN(c1ccccc1)S(=O)(=O)c1ccc(NC(=O)c2ccccc2)cc1	HTT aggregate inconclusive (no result: HTT ATP protect)
CC(C(=O)N1CCN(Cc2ccccc2)CC1)c1ccc([N+](=O)[O-])cc1 (centres undefined)	none (no result: ALDH1A1 inh, HPGD inh)
O=S(=O)(c1ccccc1)N1CCC2(CCCN(c3ccncc3)C2)CC1	none (no result: HTT aggregate, KDM4E inh, CBFb-RUNX1 inh)
Cc1c(C(=O)O)sc2ncnc(N3CCCCC3C)c12 (centres undefined)	HPGD inh 18µM

Compound activity as filed in PubChem BioAssay.
